# Bioassay records: PubChem, National Center for Advancing Translational Sciences (NCATS)
# The list is not random: actives were taken first. Their share in the collection is about 1.8%.
# GLP1R cytotox = cytotoxicity counter-screen for GLP-1 receptor inverse agonists. HEK293 cAMP-luciferase reporter cells, luminescence, 24 h. Potency, µM (top dose mostly 38.3 µM), hits mostly inhibitors. 410,000 compounds, 0.13% hits. AID 624418;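 note: loss of luciferase light is scored as toxicity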
#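 Seeding density was 200 cells/uL; after overnight-length (12 h) culture, 23 nL compounds went on for 24 h at 37 °C. Readout used a luciferase detection reagent, luminescence taken after 12 min at room temperature.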
# GLP1R ag = agonists of human GLP-1 receptor; HEK293 GLP-1R CRE-luciferase, luminescence, 4-6 h; cells express a hypersensitive GLP-1R form; Potency, µM (doses to about 45.6 µM), usual class: activators; P43220; 380,000 compounds, 0.007% hits
# Target sequence (P43220 whole entry, looked up): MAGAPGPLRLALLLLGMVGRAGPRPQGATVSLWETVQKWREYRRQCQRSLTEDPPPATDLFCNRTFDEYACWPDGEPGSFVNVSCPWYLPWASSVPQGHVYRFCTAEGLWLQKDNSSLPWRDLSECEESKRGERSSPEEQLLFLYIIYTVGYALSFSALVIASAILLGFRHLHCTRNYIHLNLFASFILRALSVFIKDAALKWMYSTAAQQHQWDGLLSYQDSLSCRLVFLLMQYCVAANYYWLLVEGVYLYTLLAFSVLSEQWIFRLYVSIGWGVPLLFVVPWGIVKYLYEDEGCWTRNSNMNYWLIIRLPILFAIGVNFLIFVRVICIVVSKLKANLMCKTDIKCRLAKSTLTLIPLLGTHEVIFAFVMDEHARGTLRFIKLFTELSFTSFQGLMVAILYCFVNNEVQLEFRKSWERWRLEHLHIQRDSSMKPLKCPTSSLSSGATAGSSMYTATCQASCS
# GLP-1R inv ag = acts as inverse agonist at human GLP-1 receptor; HEK293 GLP-1R CRE-luciferase, luminescence, 24 h; GLP-1R form is constitutively active; Potency, µM (doses to about 38.3 µM), most hits filed as inhibitors; 410,000 compounds, 1.6% hits; AID 624417; note: nearly all actives have a fitted effect of over 55% in size
#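 HEK293 cells stably co-expressing a cAMP-responsive luciferase reporter and constitutively active GLP-1R were seeded, incubated 12 h, then exposed to compounds for 24 h at 37 C. Luminescence was read 12 min after detection reagent; inverse agonists lower signal.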
# TRPML1 blocker = inhibitors of human TRPML1 channel. TRPML1-inducible cells, Ca2+ dye fluorescence, FDSS; hits give low values; inhibition of EC80 agonist-evoked calcium signal. 390,000 compounds, 0.02% hits. activity change, negative = inhibition, % (no concentration beside the values). AID 624415; in the data active = activity change below about -50%; inconclusive = between about -30% and that limit;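 note: stimulus is agonist 54-4 at its EC80 concentration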
#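 Calcium fluorescence in TRPML1-DL cells induced overnight with Tet: a 110 s read after compound pin addition, then a 110 s antagonist read after challenge with 54-4 at 4 uM final (EC80).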
# TRPML1 ag = activates the human TRPML1 channel | Q9GZU1 | TRPML1-expressing cells, Ca2+ dye fluorescence, FDSS | activation, % (test concentration not listed) | 410,000 compounds, 0.12% hits; in the data active = activation above about 50%; inconclusive = mostly about 30% to 49%
#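 Calcium fluorescence on an FDSS kinetic reader gave the read-out. Tet-induced TRPML1-DL cells were plated overnight, dye-loaded (Ca8 with quencher, 45-90 min, room temperature, dark), then read 110 s after compound addition, and again 110 s after 4uM final 54-4 (EC80).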
# Hits are given with their value; i = inactive; ? = inconclusive; nt = no result shown. Unless noted, calls come from the whole dose curve; as a rule, active = well fitted curve in the direction sought with a large enough effect; inconclusive = small, poorly fitted or top-dose-only effect, or another doubt; inactive = no such curve, though single readings can be large; an effect the other way counts as inactive or inconclusive.
SMILES,GLP1R cytotox,GLP1R ag,GLP-1R inv ag,TRPML1 blocker,TRPML1 ag
CCOc1ccccc1CNC(=O)CN1C(=O)CCCc2ccccc21,i,nt,i,i,i
COc1cccc(NCc2cc(=O)oc3cc(C)c(C(C)C)cc23)c1,i,i,11.2µM,i,i
COc1cc(/C=C/c2ccc3ccccc3n2)cc(OC)c1OC,nt,nt,nt,nt,i
O=C(Cn1c(=O)oc2cc(S(=O)(=O)N3CCCCC3)ccc21)NCc1ccc(F)cc1,i,nt,?,i,i
CN(CC(=O)O)c1ccc(/C=C/c2ccnc3ccccc23)cc1,nt,nt,nt,nt,i
COc1ccc(CCNC(=O)CCn2c(=O)c3ccccc3n(Cc3ccccc3C)c2=O)cc1OC,i,i,i,i,i
CCOc1ccc(OCc2cccc(C(=O)Nc3ccc(CN4CCCCC4)cc3)c2)cc1,?,i,4.47µM,i,i
Cc1cc(C)cc(-n2cnc3cc(C(=O)NC4CCCCCC4)ccc32)c1,i,nt,?,i,i
Cc1cc(C(=O)COC(=O)CC2Sc3ccccc3NC2=O)c(C)n1-c1cccc(C(F)(F)F)c1 (configuration not stated),i,i,?,i,i
CC1CCCCN1C(=O)CSc1nc2ccccc2nc1Cc1ccc(Cl)cc1 (configuration not stated),i,nt,5.01µM,i,i
CCOC(=O)/C(=C/C=C1\Sc2ccccc2N1CC)C(C)=O,i,?,i,i,80.1
O=C(C[n+]1ccccc1Br)c1ccc(I)cc1,nt,nt,nt,nt,i
CCCCCC(=O)N1C[C@@H](O)[C@H](n2cc(COC(=O)c3ccccc3)nn2)C[C@@H]1c1ccc(C)cc1,i,i,i,i,i
CCc1ccc(-n2nc(C)c3c(C(=O)Nc4cc(OC)cc(OC)c4)cc(C)nc32)cc1,i,nt,5µM,i,i
Cc1cccc2cc(C#N)c(NCCNS(=O)(=O)c3ccccc3)nc12,i,i,i,i,i
CCCCN(CC)C(=O)CSc1c2c(nc3ccc(Cl)cc13)CCCC2,?,nt,10µM,i,i
O=C(ONC1=NCCCCC1)c1cccc([N+](=O)[O-])c1,11.2µM,i,?,i,i
O=C1CSC(=Nc2ccc(Cl)cc2)N1Cc1ccco1,i,i,8.91µM,i,i
COc1ccc(NC(=O)c2cc(C)nc3c2c(C)nn3-c2cccc(Cl)c2C)c(OC)c1,i,nt,i,i,i
CCOC(=O)c1ccc(N2C(=O)[C@@H](c3ccccc3)[C@H]2c2ccccc2)cc1,i,i,5.01µM,i,i
C=C1C[C@@H]2[C@H]3CCC4=CC(=O)C=C[C@]4(C)[C@@]3(F)[C@@H](O)C[C@]2(C)[C@]1(O)C(=O)COC(C)=O,nt,i,nt,nt,nt
Cc1ccc(C(=O)N2CCc3cc(CNC(=O)c4ccccc4F)ccc32)cc1,i,nt,i,i,i
CN(Cc1ccccc1)C(=O)CN1CCN(S(=O)(=O)c2ccc(Cl)c(Cl)c2)CC1,i,i,?,i,i
O=C(NCCOc1ccccc1)c1cncc(Br)c1,i,i,i,i,i
CC[N+](CC)(CC)CCOC(=O)C(C1CCCC1)C1CCCC1,nt,i,nt,nt,nt
SMILES,GLP1R cytotox,GLP1R ag,GLP-1R inv ag,TRPML1 blocker,TRPML1 ag
Cc1ccc(/C(=C\CN2CCCC2)c2cccc(/C=C/C(=O)O)n2)cc1,nt,i,nt,nt,nt
OC(Cc1ccccc1Br)c1ncc(-c2cccc(C(F)(F)F)c2)[nH]1 (configuration not stated),i,i,10µM,nt,i
CC(C)(C)C(c1nc2ccccc2[nH]1)n1c(-c2ccsc2)nc2ccccc21 (configuration not stated),?,nt,10µM,nt,nt
Cc1cc(C)c(C(=O)NC2CC(C)(C)Cc3c2cnn3-c2ccccc2)o1 (configuration not stated),i,i,10µM,i,i
CCCCCCn1c(=O)n2n(c1=O)C[C@]1(OC(=O)NCC3CCCCC3)CN(S(=O)(=O)c3ccc(C)cc3)C[C@]1(O)C2,i,i,10µM,i,i
CCc1ccccc1-n1nnnc1SCC(=O)Nc1ccc(N2CCN(C)CC2)cc1,i,i,1.78µM,i,i
CCN(Cc1ccccc1)CC(O)COC(c1ccc(OC)cc1)c1ccc(OC)cc1 (configuration not stated),?,i,10µM,i,i
CCCCOc1ccc(C(=O)N(Cc2ccc(N(C)C)cc2)Cc2ccco2)cc1,i,nt,?,i,i
COc1ccccc1C(=O)N1CCC(c2noc(-c3ccc(S(=O)(=O)N4CCCC4)cc3)n2)CC1,i,nt,?,i,i
COc1ccc(NC(=O)c2cc(C)nc3c2c(C)nn3-c2ccc(C)cc2)cc1OC,i,nt,i,i,i
Cc1ccc(C2=NN(CC(=O)NCCc3ccc(Cl)cc3)C(=O)CC2)cc1,i,nt,i,i,i
OC(COCC(F)(F)C(F)(F)C(F)(F)C(F)F)Cn1c2ccc(Cl)cc2c2cc(Cl)ccc21 (configuration not stated),?,i,1.8µM,i,i
COc1ccc(C)cc1NC(=O)C1CCN(C(=O)c2ccc(C(C)(C)C)cc2)CC1,i,i,8.9µM,i,i
COc1ccc(NC(=O)C(C)n2c(C)c3cnn(-c4ccccc4)c(=O)c3c2C)cc1Cl (configuration not stated),i,nt,i,i,i
Cc1ccccc1C(=O)c1cccn1CC(=O)NCCCN1CCc2ccccc2C1,i,i,10µM,i,i
COc1ccc(C(C(=O)NC2CCCCC2)N(C(=O)CCl)c2cccc(Cl)c2)cc1 (configuration not stated),i,i,2.82µM,i,i
CN(C)/C=C1\C=C2C(=O)c3ccccc3N2C1=O,i,i,i,?,57
CCOC(=O)N1CCN(C(=O)CSc2cc(C)nc3c(-c4ccccc4OC)c(C)nn23)CC1,?,i,13µM,i,i
CCc1ccc(C(O)c2ncc(-c3cccc(C(F)(F)F)c3)[nH]2)cc1 (configuration not stated),i,i,?,nt,i
Cc1nc(Nc2ccc(Cl)cc2)cc(-c2ccccc2)n1,i,nt,?,i,i
C#Cc1ccc(C(=O)Nc2ccc(N3CCC(C)CC3)c(C(N)=O)c2)cc1,i,i,8.91µM,i,i
CCOC(=O)C1(Cc2ccccc2C)CCCN(C(=O)c2sccc2C)C1 (configuration not stated),i,i,10µM,i,i
CCCCOc1ccc(CC(=O)N(C)OC)cc1,nt,nt,nt,nt,i
CCC(=O)c1ccc(OCc2ccccc2)c(OC)c1,i,i,i,i,i
CNC(=O)c1ccc2nc(Cc3ccccc3)oc2c1,i,nt,i,i,i
CC(C)(C)n1ncc2c(=O)n(Cc3ccc(F)cc3Cl)cnc21,nt,nt,nt,i,i
